Screening data from PubChem BioAssay.
Most compounds without a hit are left out; they make up all but 3.7% or so of the library.
Autofluor counter = counter-screen for toxin protease inhibitors: compound fluorescence | compound autofluorescence counterscreen, microsphere flow cytometry; active compounds read high | fluorescence intensity (test concentration not listed) | 360,000 tested, 3.1% active; in the data active means fluorescence intensity above about 16000; inconclusive means no clear call, values can overlap the other calls
Anthrax LF prot = blocks Bacillus anthracis lethal factor protease; P15917; multiplex microsphere protease cleavage assay, LF; inhibition, % at 10 µM; 360,000 tested, 0.12% active; AID 588501; further: plate controls were buffer without enzyme for full effect and enzyme alone for no effect
BoNT A protease = inhibitors of Botulinum neurotoxin A light chain protease. multiplex microsphere protease substrate cleavage, flow cytometry. inhibition, % at 10 µM. 360,000 tested, 0.17% active; further: plate controls were buffer without enzyme for full effect and enzyme alone for no effect
BJeLR lethal = kills HRASV12-expressing BJeLR cells; BJeLR (HRASV12) viability, CellTiter-Glo ATP luminescence, 48 h; inhibition, % (test concentration not listed); 300,000 tested, 0.17% active; in the data active means inhibition above about 50%; inconclusive means no clear call, values can overlap the other calls
Vc quorum ag = induces V. cholerae light production without autoinducers | activation, % at 18.7 µM | AID 588436 | 350,000 tested, 0.16% active | V. cholerae BH1578 lux reporter, luminescence, 6 h; in the data active means activation mostly above about 9.7%, no sharp cut-off; inconclusive means no clear call, values can overlap the other calls; inactive means mostly below about 3.7%
BoNT F protease = blocks Botulinum neurotoxin F light chain protease. Multiplex microsphere protease cleavage assay, flow cytometry. inhibition, % at 10 µM. 360,000 tested, 0.22% active; in the data active means inhibition above about 35%, passing the limit was not always enough; inconclusive means no clear call, values can overlap the other calls; further: plate controls were buffer without enzyme for full effect and enzyme alone for no effect
The depositor's hits bear a star; i = inactive; ? = inconclusive; · = no result shown; ! = a repeat was not active. Unless noted, no stated cut-off is given here; in the data, active means inhibition above about 30%; inconclusive means no clear call, values can overlap the other calls; inactive means below that.

SMILES	Autofluor counter	Anthrax LF prot	BoNT A protease	BJeLR lethal	Vc quorum ag	BoNT F protease
O=C(NCc1ccccn1)c1cccc([N+](=O)[O-])c1	24684*	2	-2	0	0	-3
Cn1c(SCc2nc(-c3ccc(Cl)cc3)no2)nnc1-c1ccccc1	20554*	-3	-1	-2	0	-5
CCOC(=O)CNC(=O)Cn1cnc2c(nnn2-c2cccc(Cl)c2)c1=O	23372*	2	-2	-7	1	-3
COc1ccc(C)cc1S(=O)(=O)N(CC(=O)NCc1ccc(Cl)cc1)Cc1ccccc1	22998*	0	-1	-8	i	-2
Cc1nn(C)c2nc(-c3cccs3)cc(C(F)(F)F)c12	3340	-2	1	0	i	2
CN1CCCC1CCNC1C2CC3CC(C2)CC1C3 (stereo not drawn)	16148*	-4	0	23	i	-3
Cc1cccc(-n2nc3c(c2NC(=O)c2ccco2)CSC3)c1C	20718*	-3	0	2	0	2
CC(=O)NC(c1ccccc1)c1nc(-c2ccc3ccccc3c2)cs1 (stereo not drawn)	3761	-7	0	·	0	-3
COc1ccccc1Nc1nnc(C)c(=O)[nH]1	16456*	-1	-1	-15	i	-2
COc1ccc(-c2noc(Cn3cc(S(=O)(=O)N4CCCC4)ccc3=O)n2)cc1	?	-5	1	·	1	7
CC(C)c1nc(Cl)c(C#N)c2c1COC(C)(C)C2	3410	11	?	0	i	?
CCOC(=O)C(C)Sc1nnc2n1C(C)(C)Cc1ccccc1-2 (stereo not drawn)	24062*	-4	?	0	i	-9
O=C(/C=C/c1ccc(Br)cc1)NC1CCCCCC1	21525*	1	-2	1	-6	0
O=C(CSc1nnc(-c2cccnc2)n1-c1ccccc1)Nc1ccccc1	9420	-7	-2	-3	1	-14
CC[C@H](C)[C@@H](CO)NC(=O)[C@H]1O[C@@H](n2ccc(N)nc2=O)[C@H](O)[C@@H]1O	6049	-5	0	·	·	4
CC(C)C[C@H]1CN(CCCC[C@H]2CNC(=O)C(=O)N2CCc2ccc(O)cc2)C(=O)C(=O)N1Cc1ccccc1	5506	4	1	·	·	7
COCCNC(=O)C(c1ccco1)N(Cc1ccc(OC)cc1)C(=O)Cn1nnc2ccccc21 (stereo not drawn)	3406	3	1	2	-1	39*
CC1(C)Cc2ccccc2-c2nnc(-c3ccc(O)cc3)n21	9812	-2	-2	-5	0	6
Cc1cc(C)n2c(NC3CCCCC3)c(-c3cccnc3)nc2n1	7946	3	1	·	·	3
COc1ccc(COC(=O)CN2C(=O)NC3(CCCC3)C2=O)cc1F	?	1	0	-8	-1	6
CCc1ccc(C#CC2=CC(=O)CC(C)(C)C2)cc1	3824	-10	0	·	-1	-6
COc1ccc(NC(=O)N2CC(C)OC(C)C2)cc1OC (stereo not drawn)	24184*	-2	-2	0	5	-4
O=C(CN1CCN(c2ccccc2O)CC1)Nc1cc(S(=O)(=O)N2CCCC2)ccc1Cl	8999	-10	0	·	2	-5
O=C(CN1CCCCCC1)Nc1cccc(NC(=O)CN2CCCCCC2)c1	·	·	·	2	-1	·
CCCCC[C@@H](C)N1C[C@H](COCc2ccccc2)Oc2cc(N3CCC[C@H]3CO)ccc2S1(=O)=O	5931	-8	0	·	·	-2
SMILES	Autofluor counter	Anthrax LF prot	BoNT A protease	BJeLR lethal	Vc quorum ag	BoNT F protease
O=[N+]([O-])c1nn(-c2ccc(Cl)cc2)n(O)c1=NCc1cccnc1	2547	-3	0	-13	-1	-13
CCOc1ccc(CN2CCC(=O)NC2=O)cc1	17829*	-9	6	-8	i	4
CCc1nc2ccc(C(=O)NCCNC(C)=O)cn2c1N(CC)CCOC	3949	8	0	·	i	-5
O=C(NCCc1c[nH]c2ccccc12)OC1CC2CC1[C@H]1CCCCN1C2=O (stereo partly drawn)	4218	-9	-2	·	·	-8
Cc1cc(C(=O)NCc2ccccc2Br)no1	21781*	-1	?	2	-1	-3
CC(=O)c1cccc(NC(=O)C2Cc3c(-c4ccccc4Oc4ccccc4)ccnc3O2)c1 (stereo not drawn)	2952	0	0	·	-1	-10
CCOC(=O)CN1C(=O)C(C)(C)Oc2ccc(C(=O)Nc3ccccc3OC)cc21	20848*	-2	-4	9	5	-6
Cc1ccc(CNC(=O)c2cc3c(=O)n4ccccc4nc3n(CC3CCCO3)c2=N)cc1 (stereo not drawn)	4200	11	7	-4	0	1
C=CCNc1nnc(SC2CC(=O)N(c3ccc(OC)cc3)C2=O)s1 (stereo not drawn)	17184*	-6	-3	2	i	-4
Cc1ccc(S(=O)(=O)N(CC(=O)N2CCN(c3ccccc3F)CC2)C2CCCCC2)cc1	20732*	-1	-1	0	0	-3
Cc1nc2ccccc2c2oc(C(=O)NCCN3CCCCC3C)cc12 (stereo not drawn)	13061	-5	-2	-4	2	-14
Cc1ccc(-c2nc3cc(NC(=O)C(C)C)ccc3o2)cc1C	24088*	0	0	6	5	-2
COC(=O)CSc1nnc(CNC(=O)c2ccc(S(=O)(=O)N3CCOCC3)cc2)n1C	2007	2	0	-4	0	1
CC1=C(C(=O)N2CCOCC2)CC(CC(=O)NCCCCc2ccccc2)C(=O)N1Cc1ccc(C(C)(C)C)cc1 (stereo not drawn)	2980	9	0	·	0	-11
COc1ccc(/C(C)=C2\SC(=S)N(CCC(=O)O)C2=O)cc1	20765*	0	0	-2	i	0
CCOC(=O)c1cc2c(C)n(-c3ccc(N(C)C)cc3)c(C)c2cc(C(=O)OCC)c1=O	18745*	1	?	10	i	6
Cc1ccc(C2CC(=O)NC(SCC(=O)Nc3nccs3)=C2C#N)cc1 (stereo not drawn)	2650	3	0	3	25*	-6
O=C(c1cnc2n(c1=O)CCS2)N1CCCc2ccccc21	22039*	1	3	5	0	4
Cc1ccc(NC(=O)N2CCN(C/C=C/c3ccccc3)CC2)cc1	3010	-1	-2	1	·	-8
CCN(CC)S(=O)(=O)c1cccc(NC(=O)Nc2cccc(C(F)(F)F)c2)c1	21515*	-4	-6	10	i	-11
CCOC(=O)N1CCN(C(=S)NC(C)(C)C)CC1	22858*	-1	-2	-6	-3	-4
FC(F)(F)c1ccc(-c2cccc3c2C2CC3CCN2Cc2ccc3c(c2)OCO3)cc1 (stereo not drawn)	5671	-7	-1	·	·	-8
Cc1ccc(C(O)Cn2nc(C)cc2C)cc1 (stereo not drawn)	3894	-3	0	-2	1	7
CN(c1ccccc1)c1nc(-n2ccnc2)nc(-n2ccnc2)n1	4521	0	0	-2	-1	6
